From PubChem BioAssay AID2530 (National Center for Advancing Translational Sciences (NCATS), 2010)
Results filed as inconclusive are left out. Calls of active or inactive are those of the source. Calls follow the shape of the dose curve; as a rule, active = well fitted inhibition curve with a large enough effect; inconclusive = small, poorly fitted or top-dose-only effect; inactive = flat fitted curve, though single readings scatter.

These compounds were tested against Luciferin 4-monooxygenase (Photuris pensylvanica) (UniProt Q27757) (assay: Secondary Assay for Luciferase (Kinase-Glo TM) Inhibition Counterscreen). Conditions: Kinase-Glo luciferase enzyme, luminescence; series mostly up to 58.1 µM; activity, negative = inhibition: at the top concentration.
Method in brief: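 Inhibition was fitted with the Hill equation after normalizing luminescence to DMSO (basal) and 40 uM SIB 1757 (full inhibition). Kinase-Glo luciferase ran for 8 min at room temperature in imidazole buffer pH 7.2 with KCl, MgCl2 and 10 uM ATP.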
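For activity, negative = inhibition in this document: 0% = DMSO only and -100% = 40 µM SIB 1757 full inhibition.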
Potency is read from the fitted curve at half-maximal effect.

| Compound | activity, negative = inhibition | Potency |
| --- | --- | --- |
| O=C1c2ccccc2C(=O)N1c1cccc2cccnc12 | -0.904% (inactive) | – |
| O=C1c2ccccc2C(=O)N1c1noc2ccccc12 | 3.69% (inactive) | – |
| COc1cccc(N2C(=O)c3ccccc3C2=O)c1 | -4.49% (inactive) | – |
| Cc1ccc(NS(=O)(=O)c2cc3c(cc2-c2ccsc2)NC(=O)CO3)cc1C | -1.05% (inactive) | – |
| O=S1(=O)N=C(Oc2ccccc2Cl)c2ccccc21 | 0.85% (inactive) | – |
| CN(C)c1ccc(N=Nc2nc3ccccc3n2C)cc1 | – | 9.19 µM (active) |
| Cc1ccc(C)c(OC2=NS(=O)(=O)c3ccccc32)c1 | – | inactive |
| Cn1c2cc(S(C)=O)sc2c2cnn(Cc3cccc(N)c3)c(=O)c21 (stereo not given) | -0.0499% (inactive) | – |
| Fc1ccc(-c2nc3n(n2)Cc2ccccc2-3)cc1 | – | 7.3 µM (active) |
| O=C1CCc2cc(S(=O)(=O)Nc3cccc(F)c3)ccc2N1 | -4.76% (inactive) | – |
| O=c1[nH]c2ccccc2n2c(-c3ccccc3)nnc12 | -2.79% (inactive) | – |
| Cc1ccc(NS(=O)(=O)c2cc3c(cc2/C=C/c2ccccc2)NC(=O)CO3)cc1C | 0.533% (inactive) | – |
| COC(=O)CSC1=NS(=O)(=O)c2ccccc21 | -7.15% (inactive) | – |
| CC(=O)N1CCc2cc(S(=O)(=O)Nc3ccc(C)c(C)c3)ccc21 | -18.9% (inactive) | – |
| O=C1c2ccccc2C(=O)N1c1cccc2cnccc12 | -0.604% (inactive) | – |
| Cc1ccc(NS(=O)(=O)c2cccc(F)c2)cc1C | -0.467% (inactive) | – |
| COc1ccc2[nH]c3c4c(ccc3c2c1)C(=O)C=CC4=O | -10.9% (inactive) | – |
| O=C1c2ccccc2C(=O)N1c1cccc2ccncc12 | 0.772% (inactive) | – |
| COc1ccc(N2C(=O)c3ccccc3C2=O)cc1 | -5.5% (inactive) | – |
| O=C1CCc2cc(S(=O)(=O)Nc3ccccc3F)ccc2N1 | 3.13% (inactive) | – |
